# Measured values as given in PubChem BioAssay (NCATS).
# Inconclusive results are not listed. The source made the active and inactive calls. Calls come from the whole dose curve; as a rule, active = well fitted cell-killing curve with a large enough effect; inconclusive = small, poorly fitted or top-dose-only effect; inactive = flat fitted curve, though single readings scatter.
# Assay: Cell Viability - LYMP2-013 (AID 970);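 note: cells exposed to compound for 24 h at 37 °C; nearly all actives have a fitted effect of over 55% in size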;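 for activity change, negative = cytotoxic: 0% = DMSO only and full inhibition = tetraoctylammonium bromide control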
# Settings: LYMP2-013 lymphoblastoid cells viability; series mostly up to 92.2 µM; activity change, negative = cytotoxic: at the top concentration
# Source text: NIH Chemical Genomics Center [NCGC]
# NIH Molecular Libraries Screening Centers Network [MLSCN]
# National Institutes of Environmental Health Sciences [NIEHS]
# National Toxicology Program [NTP]
# We have developed a 1536-well cell-based assay for quantitative high throughput screening (qHTS) against a number of cell lines to determine in vitro cytotoxicity of small molecules. This particular assay uses a human lymphoblastoid cell line (LYMP2-013) purchased from Coriell Institute for Medical Research.
# NCGC Assay Protocol Summary:
# The CellTiter-Glo luminescent cell viability assay (Promega) is a homogeneous method to measure the number of viable cells in culture. The end point readout of this assay is based on quantitation of intracellular ATP, an indicator of metabolic activity, using the luciferase reaction. Luciferase catalyzes the oxidation of beetle Luciferin to oxyluciferin and light in the presence of ATP. The luminescent signal is proportional to amount of ATP present.
# Using the CellTiter-Glo luminescent cell viability assay, the amount of cellular ATP was measured in the lymphoblastoid cell line with complete culture medium following compound treatment for 24 hours. The assay was performed in opaque white Kalypsys 1536-well plates. In the screen, tetraoctylammonium bromide was used as positive control. Library compounds were measured for their ability to cause acute toxicity in the cell line, as reflected by a decrease in intracellular ATP levels, in a concentration-dependent manner. […] AC50 values were determined from concentration-response data modeled with the standard Hill equation.
# qHTS protocol for CellTiter Glo lymphoblastoid cellular assay
# [Step] [Parameter] [Value] [Description]
# 1. Reagent; 5 uL; 2500 lymphoblastoid cells/well
# 2. Time; 5 hr; 37 C incubation
# 4. Controls; 23 nL; Tetraoctylammonium bromide 6.4pM to 92 uM
# 5. Time; 24 hr; 37 C incubation
# 6. Reagent; 5 uL; CellTiter Glo reagent
# 7. Time; 30 min; Room Temperature
# 8. Detection; Luminescence; Viewlux plate reader
# Keywords: cell viability, cytotoxicity, lymphoblastoid cell line, luminescence, NTPHTS, NTPHTS_NCGC, NIEHS, DSSTox, MLSMR, MLSCN, NIH Roadmap, qHTS, NCGC
# Potency is the fitted concentration of half-maximal effect.
Structure (SMILES),"activity change, negative = cytotoxic",Potency
CC(C)C(C)(C)C(C)(C)C(C)(C)S,1.49% (inactive),–
O=C(c1ccccc1)c1ccccc1,-6.03% (inactive),–
Cc1ccc(O)cc1,5.82% (inactive),–
CC(C)(c1ccc(O)cc1)c1ccc(O)cc1,–,inactive
O=C(Oc1ccccc1)c1ccccc1O,-7.5% (inactive),–
Brc1ccccc1-c1ccccc1,-5.5% (inactive),–
CCCCCCCCCCCCCCCC[n+]1ccccc1,–,25.1 µM (active)
CC(C)(C)c1ccc(O)c(O)c1,–,39.8 µM (active)
CCCC(=O)c1cc(O)c(O)cc1O,-17.9% (inactive),–
Oc1ccccc1,-2.97% (inactive),–
c1ccc2occc2c1,-5.78% (inactive),–
COc1cc(C=O)ccc1O,1.24% (inactive),–
OCc1c[nH]c2ccccc12,-2.81% (inactive),–
CCCCC(CC)COC(=O)c1ccccc1C(=O)O (stereo not given),-2.21% (inactive),–
Nc1cccc2c(N)cccc12,-9.1% (inactive),–
Nc1c2ccccc2nc2ccccc12,–,12.6 µM (active)
Nc1ccc(O)cc1,–,50.1 µM (active)
O=C(NO)c1ccccc1,-5.16% (inactive),–
Cc1cc(C(C)(C)C)c(O)c(C(C)(C)C)c1,-4.39% (inactive),–
C1=CC2C3C=CC(C3)C2C1 (stereo not given),-5.3% (inactive),–
